Article PMC11006913
Changes are numbered by the printed parent chain.

Assays:
Assay in all cases: PBM; 200 nM protein, PBS
Settings in all cases: dsDNA, one strand shown
NKX2-4 [1] = molecular target: T1, NKX2-4 (Homo sapiens, UniProt Q9H2Z4 175-261, P217L)
T1 sequence: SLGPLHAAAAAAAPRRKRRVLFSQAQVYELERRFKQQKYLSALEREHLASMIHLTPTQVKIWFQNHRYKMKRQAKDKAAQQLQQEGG

NKX2-4 [2] = molecular target: T2, NKX2-4 (Homo sapiens, UniProt Q9H2Z4 175-261, T231S)
T2 sequence: T1 sequence with L43P, T57S

NKX2-4 [3] = molecular target: T3, NKX2-4 (Homo sapiens, UniProt Q9H2Z4 175-261)
T3 sequence: T1 sequence with L43P

NKX2-4 [4] = molecular target: T4, NKX2-4 (Homo sapiens, UniProt Q9H2Z4 175-261, R246Q)
T4 sequence: T1 sequence with L43P, R72Q

VAX1 [5] = molecular target: VAX1 (Homo sapiens, UniProt Q5SQQ9 86-172)
VAX1 [6] = molecular target: VAX1 (Homo sapiens, UniProt Q5SQQ9 86-172, T142I)
VAX1 [7] = molecular target: VAX1 (Homo sapiens, UniProt Q5SQQ9 86-172, K157R)
NKX3-2 [8] = molecular target: NKX3-2 (Homo sapiens, UniProt P78367 192-278, P234S)
NKX3-2 [9] = molecular target: NKX3-2 (Homo sapiens, UniProt P78367 192-278)
VENTX = molecular target: T5, VENTX (Homo sapiens, UniProt O95231 78-163, R121Q)
T5 sequence: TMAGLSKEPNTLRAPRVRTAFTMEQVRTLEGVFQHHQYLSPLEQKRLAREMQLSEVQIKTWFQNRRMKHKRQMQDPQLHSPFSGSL

ALX1 = ALX1 (Homo sapiens, UniProt Q15699 118-204)
Chain of ALX1 (Q15699 118-204): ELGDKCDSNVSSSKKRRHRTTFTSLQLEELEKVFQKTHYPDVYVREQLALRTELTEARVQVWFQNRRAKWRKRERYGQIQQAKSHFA

Chain of NKX3-2 (Homo sapiens, UniProt P78367 192-278, P234S) (P78367 192-278 P234S): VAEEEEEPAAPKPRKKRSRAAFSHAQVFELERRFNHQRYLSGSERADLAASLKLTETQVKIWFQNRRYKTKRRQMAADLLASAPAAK
Chain of NKX3-2 (Homo sapiens, UniProt P78367 192-278) (P78367 192-278): as the sequence (P78367 192-278 P234S) above, with S43P counted along it
Chain of VAX1 (Homo sapiens, UniProt Q5SQQ9 86-172, K157R) (Q5SQQ9 86-172 K157R): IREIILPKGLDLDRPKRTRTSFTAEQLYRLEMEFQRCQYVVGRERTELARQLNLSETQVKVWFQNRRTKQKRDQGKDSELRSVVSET
Chain of VAX1 (Homo sapiens, UniProt Q5SQQ9 86-172) (Q5SQQ9 86-172): as the sequence (Q5SQQ9 86-172 K157R) above, with R72K counted along it
Chain of VAX1 (Homo sapiens, UniProt Q5SQQ9 86-172, T142I) (Q5SQQ9 86-172 T142I): as the sequence (Q5SQQ9 86-172 K157R) above, with T57I, R72K counted along it

## TACTTCAA
NKX2-4 [1]
  binding signal: 12.5 upbm affinity estimate (log intensity, higher = more binding, comparable within an allelic series)
NKX2-4 [2]
  binding signal: 12.9 upbm affinity estimate (log intensity, higher = more binding, comparable within an allelic series)
NKX2-4 [3]
  binding signal: 12.4 upbm affinity estimate (log intensity, higher = more binding, comparable within an allelic series)
NKX2-4 [4]
  binding signal: 13 upbm affinity estimate (log intensity, higher = more binding, comparable within an allelic series)

## CTACTTCA
NKX2-4 [1]
  binding signal: 12.4 upbm affinity estimate (log intensity, higher = more binding, comparable within an allelic series)
NKX2-4 [2]
  binding signal: 12.6 upbm affinity estimate (log intensity, higher = more binding, comparable within an allelic series)
NKX2-4 [3]
  binding signal: 12.2 upbm affinity estimate (log intensity, higher = more binding, comparable within an allelic series)
NKX2-4 [4]
  binding signal: 12.8 upbm affinity estimate (log intensity, higher = more binding, comparable within an allelic series)

## CCACTCCA
NKX2-4 [1]
  binding signal: 12.5 upbm affinity estimate (log intensity, higher = more binding, comparable within an allelic series)
NKX2-4 [2]
  binding signal: 12.8 upbm affinity estimate (log intensity, higher = more binding, comparable within an allelic series)
NKX2-4 [3]
  binding signal: 12.3 upbm affinity estimate (log intensity, higher = more binding, comparable within an allelic series)
NKX2-4 [4]
  binding signal: 12.9 upbm affinity estimate (log intensity, higher = more binding, comparable within an allelic series)

## CGCACGCG
NKX2-4 [1]
  binding signal: 9.51 upbm affinity estimate (log intensity, higher = more binding, comparable within an allelic series)
NKX2-4 [2]
  binding signal: 9.45 upbm affinity estimate (log intensity, higher = more binding, comparable within an allelic series)
NKX2-4 [3]
  binding signal: 9.53 upbm affinity estimate (log intensity, higher = more binding, comparable within an allelic series)
NKX2-4 [4]
  binding signal: 9.45 upbm affinity estimate (log intensity, higher = more binding, comparable within an allelic series)

## CCGCGGTA
NKX2-4 [1]
  binding signal: 9.81 upbm affinity estimate (log intensity, higher = more binding, comparable within an allelic series)
NKX2-4 [2]
  binding signal: 9.73 upbm affinity estimate (log intensity, higher = more binding, comparable within an allelic series)
NKX2-4 [3]
  binding signal: 9.75 upbm affinity estimate (log intensity, higher = more binding, comparable within an allelic series)
NKX2-4 [4]
  binding signal: 9.9 upbm affinity estimate (log intensity, higher = more binding, comparable within an allelic series)

## CCCAAACG
NKX2-4 [1]
  binding signal: 9.71 upbm affinity estimate (log intensity, higher = more binding, comparable within an allelic series)
NKX2-4 [2]
  binding signal: 9.8 upbm affinity estimate (log intensity, higher = more binding, comparable within an allelic series)
NKX2-4 [3]
  binding signal: 9.76 upbm affinity estimate (log intensity, higher = more binding, comparable within an allelic series)
NKX2-4 [4]
  binding signal: 9.88 upbm affinity estimate (log intensity, higher = more binding, comparable within an allelic series)

## CGGTCGAC
NKX2-4 [1]
  binding signal: 9.4 upbm affinity estimate (log intensity, higher = more binding, comparable within an allelic series)
NKX2-4 [2]
  binding signal: 9.24 upbm affinity estimate (log intensity, higher = more binding, comparable within an allelic series)
NKX2-4 [3]
  binding signal: 9.3 upbm affinity estimate (log intensity, higher = more binding, comparable within an allelic series)
NKX2-4 [4]
  binding signal: 9.39 upbm affinity estimate (log intensity, higher = more binding, comparable within an allelic series)
VAX1 [5]
  binding signal: 7.17 upbm affinity estimate (log intensity, higher = more binding, comparable within an allelic series)
VAX1 [6]
  binding signal: 7.28 upbm affinity estimate (log intensity, higher = more binding, comparable within an allelic series)
VAX1 [7]
  binding signal: 7.34 upbm affinity estimate (log intensity, higher = more binding, comparable within an allelic series)

## CACTCTTA
NKX2-4 [1]
  binding signal: 12.3 upbm affinity estimate (log intensity, higher = more binding, comparable within an allelic series)
NKX2-4 [2]
  binding signal: 12.7 upbm affinity estimate (log intensity, higher = more binding, comparable within an allelic series)
NKX2-4 [3]
  binding signal: 12.3 upbm affinity estimate (log intensity, higher = more binding, comparable within an allelic series)
NKX2-4 [4]
  binding signal: 12.8 upbm affinity estimate (log intensity, higher = more binding, comparable within an allelic series)
NKX3-2 [8]
  binding signal: 12.5 upbm affinity estimate (log intensity, higher = more binding, comparable within an allelic series)
NKX3-2 [9]
  binding signal: 12.6 upbm affinity estimate (log intensity, higher = more binding, comparable within an allelic series)

## TGCCCCCA
NKX2-4 [1]
  binding signal: 9.77 upbm affinity estimate (log intensity, higher = more binding, comparable within an allelic series)
NKX2-4 [2]
  binding signal: 9.8 upbm affinity estimate (log intensity, higher = more binding, comparable within an allelic series)
NKX2-4 [3]
  binding signal: 9.76 upbm affinity estimate (log intensity, higher = more binding, comparable within an allelic series)
NKX2-4 [4]
  binding signal: 9.88 upbm affinity estimate (log intensity, higher = more binding, comparable within an allelic series)

## ACGGCCCG
NKX2-4 [1]
  binding signal: 9.61 upbm affinity estimate (log intensity, higher = more binding, comparable within an allelic series)
NKX2-4 [2]
  binding signal: 9.59 upbm affinity estimate (log intensity, higher = more binding, comparable within an allelic series)
NKX2-4 [3]
  binding signal: 9.62 upbm affinity estimate (log intensity, higher = more binding, comparable within an allelic series)
NKX2-4 [4]
  binding signal: 9.64 upbm affinity estimate (log intensity, higher = more binding, comparable within an allelic series)

## CCTCGTTA
VENTX
  binding signal: 10.3 upbm affinity estimate (log intensity, higher = more binding, comparable within an allelic series)

## GGCAGTCA
NKX2-4 [1]
  binding signal: 10.1 upbm affinity estimate (log intensity, higher = more binding, comparable within an allelic series)
NKX2-4 [2]
  binding signal: 10 upbm affinity estimate (log intensity, higher = more binding, comparable within an allelic series)
NKX2-4 [3]
  binding signal: 9.98 upbm affinity estimate (log intensity, higher = more binding, comparable within an allelic series)
NKX2-4 [4]
  binding signal: 10.1 upbm affinity estimate (log intensity, higher = more binding, comparable within an allelic series)

## ATCCGGCC
NKX2-4 [1]
  binding signal: 9.77 upbm affinity estimate (log intensity, higher = more binding, comparable within an allelic series)
NKX2-4 [2]
  binding signal: 9.8 upbm affinity estimate (log intensity, higher = more binding, comparable within an allelic series)
NKX2-4 [3]
  binding signal: 9.79 upbm affinity estimate (log intensity, higher = more binding, comparable within an allelic series)
NKX2-4 [4]
  binding signal: 9.9 upbm affinity estimate (log intensity, higher = more binding, comparable within an allelic series)

## ATTTAGTG
NKX2-4 [1]
  binding signal: 11.4 upbm affinity estimate (log intensity, higher = more binding, comparable within an allelic series)
NKX2-4 [2]
  binding signal: 11.6 upbm affinity estimate (log intensity, higher = more binding, comparable within an allelic series)
NKX2-4 [3]
  binding signal: 11.4 upbm affinity estimate (log intensity, higher = more binding, comparable within an allelic series)
NKX2-4 [4]
  binding signal: 11.5 upbm affinity estimate (log intensity, higher = more binding, comparable within an allelic series)

## GACACCGC
NKX2-4 [1]
  binding signal: 9.33 upbm affinity estimate (log intensity, higher = more binding, comparable within an allelic series)
NKX2-4 [2]
  binding signal: 9.29 upbm affinity estimate (log intensity, higher = more binding, comparable within an allelic series)
NKX2-4 [3]
  binding signal: 9.43 upbm affinity estimate (log intensity, higher = more binding, comparable within an allelic series)
NKX2-4 [4]
  binding signal: 9.52 upbm affinity estimate (log intensity, higher = more binding, comparable within an allelic series)

## GCGGGCCC
NKX2-4 [1]
  binding signal: 9.61 upbm affinity estimate (log intensity, higher = more binding, comparable within an allelic series)
NKX2-4 [2]
  binding signal: 9.54 upbm affinity estimate (log intensity, higher = more binding, comparable within an allelic series)
NKX2-4 [3]
  binding signal: 9.63 upbm affinity estimate (log intensity, higher = more binding, comparable within an allelic series)
NKX2-4 [4]
  binding signal: 9.68 upbm affinity estimate (log intensity, higher = more binding, comparable within an allelic series)

## ACTTAGCT
NKX2-4 [1]
  binding signal: 11.7 upbm affinity estimate (log intensity, higher = more binding, comparable within an allelic series)
NKX2-4 [2]
  binding signal: 11.8 upbm affinity estimate (log intensity, higher = more binding, comparable within an allelic series)
NKX2-4 [3]
  binding signal: 11.5 upbm affinity estimate (log intensity, higher = more binding, comparable within an allelic series)
NKX2-4 [4]
  binding signal: 11.9 upbm affinity estimate (log intensity, higher = more binding, comparable within an allelic series)

## CGGTTCCA
NKX2-4 [1]
  binding signal: 9.98 upbm affinity estimate (log intensity, higher = more binding, comparable within an allelic series)
NKX2-4 [2]
  binding signal: 9.95 upbm affinity estimate (log intensity, higher = more binding, comparable within an allelic series)
NKX2-4 [3]
  binding signal: 9.92 upbm affinity estimate (log intensity, higher = more binding, comparable within an allelic series)
NKX2-4 [4]
  binding signal: 10 upbm affinity estimate (log intensity, higher = more binding, comparable within an allelic series)

## ACTCTTAA
NKX2-4 [1]
  binding signal: 12.4 upbm affinity estimate (log intensity, higher = more binding, comparable within an allelic series)
ALX1
  binding signal: 8.51 upbm affinity estimate (log intensity, higher = more binding, comparable within an allelic series)

## GCAAGTGC
NKX2-4 [1]
  binding signal: 11.9 upbm affinity estimate (log intensity, higher = more binding, comparable within an allelic series)
NKX2-4 [2]
  binding signal: 12.1 upbm affinity estimate (log intensity, higher = more binding, comparable within an allelic series)
NKX2-4 [3]
  binding signal: 11.7 upbm affinity estimate (log intensity, higher = more binding, comparable within an allelic series)
NKX2-4 [4]
  binding signal: 12.2 upbm affinity estimate (log intensity, higher = more binding, comparable within an allelic series)

## GAAGAGTA
NKX2-4 [1]
  binding signal: 11.9 upbm affinity estimate (log intensity, higher = more binding, comparable within an allelic series)
NKX2-4 [2]
  binding signal: 12.2 upbm affinity estimate (log intensity, higher = more binding, comparable within an allelic series)
NKX2-4 [3]
  binding signal: 11.7 upbm affinity estimate (log intensity, higher = more binding, comparable within an allelic series)
NKX2-4 [4]
  binding signal: 12.2 upbm affinity estimate (log intensity, higher = more binding, comparable within an allelic series)

## CCTGCGCG
NKX2-4 [1]
  binding signal: 9.34 upbm affinity estimate (log intensity, higher = more binding, comparable within an allelic series)
NKX2-4 [2]
  binding signal: 9.28 upbm affinity estimate (log intensity, higher = more binding, comparable within an allelic series)
NKX2-4 [3]
  binding signal: 9.35 upbm affinity estimate (log intensity, higher = more binding, comparable within an allelic series)
NKX2-4 [4]
  binding signal: 9.37 upbm affinity estimate (log intensity, higher = more binding, comparable within an allelic series)

## CACTCAAA
NKX2-4 [1]
  binding signal: 12.4 upbm affinity estimate (log intensity, higher = more binding, comparable within an allelic series)
NKX3-2 [8]
  binding signal: 12.3 upbm affinity estimate (log intensity, higher = more binding, comparable within an allelic series)
NKX3-2 [9]
  binding signal: 12.3 upbm affinity estimate (log intensity, higher = more binding, comparable within an allelic series)
